Outcome and AC50 data for 14 compounds are collected here from PubChem BioAssay (EPA / NIEHS).

As a reminder, the AC50 is the concentration giving half of the maximal activity seen.

Records with an inconclusive call do not appear. The source made the active and inactive calls. The calls were made as follows, unless noted: active = hit-call score of the fitted dose curve at least 0.9, where 1 is the maximum; inactive = score below 0.9.

Experiment [1] in a line: ATG_XTT_Cytotoxicity: Cytotoxicity Assessment in the Attagene TRANS-FACTORIAL HepG2 Assay (AID 2283584; active = hit-call score of the fitted dose curve at least 0.9, where 1 is the maximum). In short, it runs like this: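 HepG2 human liver cells, transiently transfected with multiple GAL4-UAS reporter units, were dosed and read at 24 h by XTT as cell number. Loss of signal was fitted relative to DMSO negative control baseline.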
Read-out in experiment [2]: Nuclear factor erythroid 2-related factor 2 (Homo sapiens) (UniProt Q16236)
The experiment can be described thus: LTEA_HepaRG_NFE2L2: Life Technologies and Expression Analysis (LTEA) Assay for Nuclear factor erythroid 2-related factor 2 (NFE2L2) Transcription Factor using HepaRG (AID 2283527).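 Also: TaqMan qRT-PCR transcript level normalised to ACTB GAPDH and POLR2A housekeeping genes.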 To be noted: mRNA level, 48 h; actives raise or lower the signal. In short, it runs like this: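 Human liver HepaRG line treated in duplicate for 48 h with an eight-point series topping at 100 uM. Gene expression of NFE2L2 by qRT-PCR, bidirectionally fitted against the vehicle control.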

Read-out in experiment [3]: succinate dehydrogenase complex iron sulfur subunit B (SDHB), SDHB (gene 6390)
As to the kind of experiment: LTEA_HepaRG_SDHB: Life Technologies and Expression Analysis (LTEA) Assay for succinate dehydrogenase complex iron sulfur subunit B (SDHB) using HepaRG (AID 2283528). To be noted: mRNA level, 48 h; actives raise or lower the signal. In a few lines:
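A human HepaRG culture in serum-free induction medium received test chemicals for 48 h over an eight-point range capped at 100 uM. SDHB expression change was quantified by qRT-PCR.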

Read-out in experiment [4]: Signal transducer and activator of transcription 3 (Homo sapiens) (UniProt P40763)
The experiment can be described thus: LTEA_HepaRG_STAT3: Life Technologies and Expression Analysis (LTEA) Assay for Signal transducer and activator of transcription (STAT3) using HepaRG (AID 2283529). The following applies: mRNA level, 48 h; actives raise or lower the signal. In short, it runs like this:
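In this transcriptional endpoint, HepaRG cultures receive test chemicals at up to 100 uM for 48 h, tested in duplicate. STAT3 mRNA is normalized to ACTB, GAPDH and POLR2A.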

Read-out in experiment [5]: solute carrier (SLCO1B1), SLCO1B1 (gene 10599)
As to the kind of experiment: LTEA_HepaRG_SLCO1B1: Life Technologies and Expression Analysis (LTEA) Assay for solute carrier (SLCO1B1) using HepaRG (AID 2283530). The following applies: mRNA level, 48 h; actives raise or lower the signal. In a few lines:
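Differentiated human HepaRG cells, plated 48 h, switched to serum-free induction medium and exposed in duplicate for 48 h to 8 half-log concentrations (top 100 uM) in 0.5% DMSO. SLCO1B1 mRNA by TaqMan qRT-PCR, normalized to ACTB/GAPDH/POLR2A.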

Read-out in experiment [6]: sulfotransferase 2A1 (SULT2A1), SULT2A1 (gene 6822)
The experiment can be described thus: LTEA_HepaRG_SULT2A1: Life Technologies and Expression Analysis (LTEA) Assay for sulfotransferase 2A1 (SULT2A1) using HepaRG (AID 2283531). The following applies: mRNA level, 48 h; actives raise or lower the signal. In short, it runs like this: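 Differentiated human HepaRG cells in serum-free induction medium were exposed for 48 h to eight half-log concentrations (top 100 uM, 0.5% DMSO). SULT2A1 mRNA was measured by qRT-PCR, normalized to ACTB, GAPDH and POLR2A, and fitted bidirectionally against DMSO.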

Read-out in experiment [7]: Transforming Growth Factor (TGFA), TGFA (gene 7039)
The experiment can be described thus: LTEA_HepaRG_TGFA: Life Technologies and Expression Analysis (LTEA) Assay for Transforming Growth Factor (TGFA) using HepaRG (AID 2283532). To be noted: mRNA level, 48 h; actives raise or lower the signal. In a few lines:
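Gene expression of TGFA was quantified by qRT-PCR after human HepaRG cells were treated for 48 h with test chemicals (eight concentrations, highest 100 uM, 0.5% DMSO). Activity in either direction was fitted relative to DMSO.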

Read-out in experiment [8]: Transforming Growth Factor (TGFB1), TGFB1 (gene 7040)
As to the kind of experiment: LTEA_HepaRG_TGFB1: Life Technologies and Expression Analysis (LTEA) Assay for Transforming Growth Factor (TGFB1) Transporter using HepaRG (AID 2283533). To be noted: mRNA level, 48 h; actives raise or lower the signal. In short, it runs like this: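 Differentiated human HepaRG cells in serum-free induction medium were exposed in duplicate for 48 h to eight concentrations (top 100 uM, half-log steps, 0.5% DMSO). TGFB1 mRNA was quantified by qRT-PCR, normalized to ACTB, GAPDH, POLR2A, and fitted bidirectionally against DMSO.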

Read-out in a further experiment: TIMP1, TIMP1 (gene 7076)
As to the kind of experiment: LTEA_HepaRG_TIMP1: Life Technologies and Expression Analysis (LTEA) Assay for TIMP1 using HepaRG (AID 2283534). The following applies: mRNA level, 48 h; actives raise or lower the signal. In a few lines: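 Differentiated human HepaRG cells in serum-free induction medium were exposed 48 h to chemicals (8 half-log concentrations, top 100 uM, 0.5% DMSO). TIMP1 mRNA was quantified by TaqMan qRT-PCR, normalized to ACTB/GAPDH/POLR2A; bidirectional fit versus DMSO.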

Read-out in experiment [9]: Tumor necrosis factor receptor 1 (TNFRSF1A), TNFRSF1A (gene 7132)
As to the kind of experiment: LTEA_HepaRG_TNFRSF1A: Life Technologies and Expression Analysis (LTEA) Assay for Tumor necrosis factor receptor 1 (TNFRSF1A) using HepaRG (AID 2283535). To be noted: mRNA level, 48 h; actives raise or lower the signal. In short, it runs like this: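 Differentiated human HepaRG cells were exposed in duplicate for 48 h in serum-free induction medium to eight concentrations (top 100 uM, half-log steps, 0.5% DMSO). TNFRSF1A mRNA was quantified by qRT-PCR, normalized to ACTB, GAPDH and POLR2A, then fitted bidirectionally against DMSO.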

Read-out in experiment [10]: Thyroid Hormone Responsive (THRSP), THRSP (gene 7069)
The experiment can be described thus: LTEA_HepaRG_THRSP: Life Technologies and Expression Analysis (LTEA) Assay for Thyroid Hormone Responsive (THRSP) using HepaRG (AID 2283536). To be noted: mRNA level, 48 h; actives raise or lower the signal. In short, it runs like this:
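Cell model: human HepaRG, approx. 100,000 cells/well, 0.5% DMSO vehicle. Exposure lasts 48 h; phenobarbital 1 mM serves as induction positive control. Gene expression is measured by qRT-PCR against three endogenous control genes.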

Read-out in experiment [11]: Cellular tumor antigen p53 (Homo sapiens) (UniProt P04637)
As to the kind of experiment: LTEA_HepaRG_TP53: Life Technologies and Expression Analysis (LTEA) Assay for Tumor Protein P53 (TP53) using HepaRG (AID 2283537). To be noted: mRNA level, 48 h; actives raise or lower the signal. In short, it runs like this: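 Gain or loss of TP53 mRNA signal is scored relative to 0.5% DMSO after 48 h chemical treatment of HepaRG liver cells, tested in duplicate at eight half-log concentrations up to 100 uM.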

Read-out in experiment [12]: UDP glucuronosyltransferase (UGT1A1), UGT1A1 (gene 54658)
The experiment can be described thus: LTEA_HepaRG_UGT1A1: Life Technologies and Expression Analysis (LTEA) Assay for UDP glucuronosyltransferase (UGT1A1) using HepaRG (AID 2283538). The following applies: mRNA level, 48 h; actives raise or lower the signal. In a few lines: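 UGT1A1 transcript level, measured by qRT-PCR with three housekeeping genes for normalization, after 48 h treatment of human HepaRG cells (0.5% DMSO, duplicates, up to 100 uM, half-log steps, 8 points). Curves fit both directions against DMSO baseline.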

Read-out in experiment [13]: UDP glucuronosyltransferase (UGT1A6), UGT1A6 (gene 54578)
As to the kind of experiment: LTEA_HepaRG_UGT1A6: Life Technologies and Expression Analysis (LTEA) Assay for UDP glucuronosyltransferase (UGT1A6) using HepaRG (AID 2283539). The following applies: mRNA level, 48 h; actives raise or lower the signal. In a few lines: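 Human HepaRG cells were dosed for 48 h in serum-free induction medium with 0.5% DMSO vehicle, eight-point half-log series from 100 uM, in duplicate. UGT1A6 mRNA was measured by qRT-PCR, normalized to ACTB, GAPDH, POLR2A, and fitted bidirectionally against DMSO.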

Read-out in experiment [14]: X-box binding protein 1 (XBP1), XBP1 (gene 7494)
As to the kind of experiment: LTEA_HepaRG_XBP1: Life Technologies and Expression Analysis (LTEA) Assay for X-box binding protein 1 (XBP1) using HepaRG (AID 2283540). The following applies: mRNA level, 48 h; actives raise or lower the signal. In a few lines:
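Differentiated human HepaRG cells in serum-free induction medium were exposed in duplicate for 48 h to eight half-log concentrations up to 100 uM in 0.5% DMSO. XBP1 mRNA was quantified by qRT-PCR, normalised to ACTB, GAPDH and POLR2A, with bidirectional fitting against DMSO.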

The nature of experiment [15]: LTEA_HepaRG_LDH_cytotoxicity: Cytotoxicity Assessment in the Life Technologies and Expression Analysis (LTEA) Assay (AID 2283563; active = hit-call score of the fitted dose curve at least 0.9, where 1 is the maximum). In a few lines:
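Differentiated human HepaRG cells, plated 48 h beforehand, were switched to serum-free induction medium and exposed for 48 h to eight half-log concentrations (top 100 uM) in 0.5% DMSO. LDH was measured in spent medium; activity was fitted relative to DMSO vehicle.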

A short description of experiment [16]: TOX21_p53_BLA_p2_viability: Viability Assessment in the Tox21 HCT-116 p53 Agonism Beta-lactamase Assay, Phase 2 (AID 2283591; active = hit-call score of the fitted dose curve at least 0.9, where 1 is the maximum;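 also: compound exposure lasted 16 h at 37 °C; actives lower the ATP signal meaning cytotoxicity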). In a few lines:
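HCT-116 p53-bla cells (4000/well) rested 5 h at 37C, then received compounds in DMSO (217-fold dilution) for 16 h at 37C, 5% CO2. After the CCF4 read, CellTiter-Glo was added; ATP luminescence was read after 30 min at room temperature.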

Experiment [17] deals with Cellular tumor antigen p53 (Homo sapiens) (UniProt P04637). As to the kind of experiment: TOX21_p53_BLA_p2_ratio: Tox21 HCT-116 p53 Agonism Beta-lactamase Assay, Ratio, Phase 2 (AID 2283592; active = hit-call score of the fitted dose curve at least 0.9, where 1 is the maximum). In short, it runs like this: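 Ratio endpoint: beta-lactamase cleavage of CCF4-AM, blue (460 nm) over green (530 nm). HCT116 reporter line; 16 h treatment, 37C; substrate 2 h RT.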

Experiment [18] is described as follows: TOX21_p53_BLA_p3_viability: Viability Assessment in the Tox21 HCT-116 p53 Agonism Beta-lactamase Assay, Phase 3 (AID 2283593; active = hit-call score of the fitted dose curve at least 0.9, where 1 is the maximum;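 also: cells exposed to compound for 16 h before reading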). In short, it runs like this:
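HCT-116 cells (4000/well) rested 5 h at 37C, then got DMSO compounds by pin tool (217-fold dilution) for 16 h at 37C, 5% CO2. After the bla read, CellTiter-Glo was added and luminescence read at 30 min, room temperature.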

The target of experiment [19] is Cellular tumor antigen p53 (Homo sapiens) (UniProt P04637). As to the kind of experiment: TOX21_p53_BLA_p3_ratio: Tox21 HCT-116 p53 Agonism Beta-lactamase Assay, Ratio, Phase 3 (AID 2283596; active = hit-call score of the fitted dose curve at least 0.9, where 1 is the maximum). In a few lines: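 Cells were seeded at 4000/well, rested 5 h at 37C, then dosed with DMSO compound solutions (217-fold dilution) for 16 h. CCF4-AM substrate was loaded for 2 h at room temperature, and the 460/530 nm emission ratio was fitted for gain of signal versus DMSO.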

Sequence of Nuclear factor erythroid 2-related factor 2 (Homo sapiens) (Q16236 whole entry, looked up): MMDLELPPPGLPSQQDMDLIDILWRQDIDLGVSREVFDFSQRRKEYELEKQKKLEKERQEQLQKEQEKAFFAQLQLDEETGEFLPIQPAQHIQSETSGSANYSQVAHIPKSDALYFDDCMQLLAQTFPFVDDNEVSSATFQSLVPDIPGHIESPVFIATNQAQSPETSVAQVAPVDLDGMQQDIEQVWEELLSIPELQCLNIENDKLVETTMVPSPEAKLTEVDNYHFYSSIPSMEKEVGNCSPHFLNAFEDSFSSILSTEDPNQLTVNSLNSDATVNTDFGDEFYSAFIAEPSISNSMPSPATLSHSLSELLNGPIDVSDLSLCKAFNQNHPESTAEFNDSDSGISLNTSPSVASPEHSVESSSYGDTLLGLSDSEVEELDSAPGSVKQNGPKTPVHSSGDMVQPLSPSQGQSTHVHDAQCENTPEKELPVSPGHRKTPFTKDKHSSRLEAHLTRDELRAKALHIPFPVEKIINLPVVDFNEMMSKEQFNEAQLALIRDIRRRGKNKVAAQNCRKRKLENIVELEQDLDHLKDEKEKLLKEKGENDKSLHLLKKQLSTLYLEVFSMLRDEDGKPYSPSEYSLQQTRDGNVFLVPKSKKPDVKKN
Sequence of Cellular tumor antigen p53 (Homo sapiens) (P04637 whole entry, looked up): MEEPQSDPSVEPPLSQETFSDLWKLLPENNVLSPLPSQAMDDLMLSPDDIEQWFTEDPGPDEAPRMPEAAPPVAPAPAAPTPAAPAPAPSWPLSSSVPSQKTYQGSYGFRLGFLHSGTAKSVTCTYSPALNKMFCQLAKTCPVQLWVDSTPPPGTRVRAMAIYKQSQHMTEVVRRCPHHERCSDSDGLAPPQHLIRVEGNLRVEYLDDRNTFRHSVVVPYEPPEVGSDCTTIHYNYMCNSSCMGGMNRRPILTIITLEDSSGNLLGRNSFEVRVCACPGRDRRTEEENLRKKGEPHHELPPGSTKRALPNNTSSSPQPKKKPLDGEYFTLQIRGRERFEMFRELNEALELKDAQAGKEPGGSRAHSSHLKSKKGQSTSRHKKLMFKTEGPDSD
Sequence of Signal transducer and activator of transcription 3 (Homo sapiens) (P40763 whole entry, looked up): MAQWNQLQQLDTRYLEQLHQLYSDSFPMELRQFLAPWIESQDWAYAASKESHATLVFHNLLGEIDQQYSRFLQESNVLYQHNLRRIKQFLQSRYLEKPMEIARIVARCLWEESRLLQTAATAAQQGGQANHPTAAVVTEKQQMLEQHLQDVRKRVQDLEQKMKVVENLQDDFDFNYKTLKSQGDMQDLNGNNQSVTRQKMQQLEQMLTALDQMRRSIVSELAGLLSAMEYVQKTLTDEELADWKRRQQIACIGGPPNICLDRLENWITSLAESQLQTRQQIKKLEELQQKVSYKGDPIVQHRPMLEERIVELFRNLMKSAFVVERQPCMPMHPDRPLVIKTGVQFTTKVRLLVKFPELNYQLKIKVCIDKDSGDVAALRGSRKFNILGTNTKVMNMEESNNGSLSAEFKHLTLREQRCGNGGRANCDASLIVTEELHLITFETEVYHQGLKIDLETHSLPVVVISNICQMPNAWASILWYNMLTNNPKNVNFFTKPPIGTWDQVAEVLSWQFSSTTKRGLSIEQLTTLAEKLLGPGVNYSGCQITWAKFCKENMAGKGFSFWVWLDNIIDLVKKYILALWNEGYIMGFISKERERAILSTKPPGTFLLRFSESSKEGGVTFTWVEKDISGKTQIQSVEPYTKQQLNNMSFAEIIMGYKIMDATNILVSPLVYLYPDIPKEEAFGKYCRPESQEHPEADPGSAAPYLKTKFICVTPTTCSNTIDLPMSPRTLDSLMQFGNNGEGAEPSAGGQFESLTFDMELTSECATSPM

Regarding `Nc1nc(N)nc(-c2ccccc2)n1`, the compound was classed as inactive in experiment [1].

For `c1ccc2sc(SSN3CCOCC3)nc2c1`, in experiment [1], the compound was called inactive.

In the case of `C1CNCCN1`, the compound was classed as inactive in [2], in experiment [3], in experiment [4], in experiment [5], in [6] and in [7]. Further, the outcome in experiment [8] was “inactive”; with TIMP1, TIMP1 (gene 7076), “inactive”; in experiment [9], “inactive”; in experiment [10], “inactive”; in [11], “inactive”; in experiment [12], “inactive”. Besides, the call in experiment [13], in [14], in experiment [15], in experiment [1], in [16] and in experiment [17] was inactive. The outcome in experiment [18] and in experiment [19] was inactive.

As to `CC(C)CCOCc1ccccc1`, the outcome in [1] was inactive.

With `Cc1ccc2c(c1)CCCN2`, the call in experiment [1] was inactive.

`CC(C)=NNC(N)=S`: the compound was classed as inactive in [1].

Regarding `CCCCCCCCCCCCCc1ccccc1`, the result in experiment [1] was inactive.

Take `Nc1ccc(C(=O)O)cc1`: the call in [2], in experiment [3], in experiment [4], in experiment [5], in experiment [6] and in [7] was inactive. Moreover, the outcome in experiment [8] is “inactive”; with TIMP1, TIMP1 (gene 7076), “inactive”; in experiment [9], “inactive”; in [10], “inactive”; in [11], “inactive”; in experiment [12], “inactive”. Further, the call in [13], in experiment [14], in [15], in [1], in experiment [16] and in [17] was inactive. Further, the result in experiment [19] was inactive.

On to `CCC(=O)C1CC(C(C)C)CC=C1C` (configuration not stated), for which the result in experiment [1] was inactive.

For `CC(C=O)c1ccccc1` (configuration not stated), the call in [1] was inactive.

On to `CCCCCCCO`, for which the result in experiment [1] was inactive.

With `Cc1cc(=O)[nH]c(=O)[nH]1`, the compound was classed as inactive in [1].

Take `CCOC(=O)CC(=O)c1ccccc1`: in [1], the outcome was inactive.

Turning to `Cc1ccc([N+](=O)[O-])cc1N`, the outcome in [2], in experiment [3], in experiment [4], in experiment [5], in [6] and in [7] was inactive. Also, the outcome in experiment [8] was “inactive”; in the experiment with TIMP1, TIMP1 (gene 7076) it was “inactive”; in [9], “inactive”; in experiment [11], “inactive”; in experiment [13], “inactive”; in experiment [14], “inactive”. The compound was called inactive in experiment [15], in experiment [1] and in experiment [19]. Also, the figures for the AC50 in [10] and in experiment [12] were 13.3 µM (active) and 50 µM (active), respectively.
